HT1080 IDH1KD tx: kills HT-1080 cells with IDH1 knockdown. HT-1080 IDH1 knockdown viability, ATP luminescence, 48 h. Potency, µM (series often up to 46.1 µM), for the others: at the highest dose activity, negative = toxicity, usual class: cytotoxic. 360,000 tested, 2% active. AID 686971;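 note: potency is the fitted concentration of half-maximal effect; 0% = DMSO wells and -100% = cell-free medium wells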
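CellTiter-Glo luminescence after 48 h compound exposure at 37 degrees C of IDH1-knockdown HT-1080 cells in 5% FBS RPMI. %Activity scaled between DMSO wells and cell-free media wells, with curves fitted and assigned curve classes.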
HT1080-NT tox: kills 2HG-producing HT-1080-NT fibrosarcoma cells | 360,000 tested, 1.6% active | Potency, µM (titrated, usually from 46.1 µM), for inactives: at the top dose activity, negative = less viability, hits mostly cytotoxic | HT-1080-NT fibrosarcoma viability, CellTiter-Glo ATP luminescence, 48 h;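 note: NT is the 2HG producing partner of a matched IDH1 knockdown line; potency is the fitted concentration of half-maximal effect; 0% = DMSO-treated cells and -100% = media-only wells without cells; nearly all actives have a fitted effect of over 55% in size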
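HT-1080-NT fibrosarcoma cells (2HG-overproducing), 750 cells/well in RPMI with 5% FBS, dosed after 2 h and incubated 48 h at 37C. CellTiter-Glo luminescence normalized to DMSO and no-cell wells; concentration-response curves fitted and classed.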
IL-1B inflam inh: blocks inflammasome-driven IL-1 beta release. THP-1 LPS/ATP IL-1B secretion, AlphaLISA, 16 h; stronger effect = lower value. activity change, % at 57.5 µM. 360,000 tested, 4.7% active; in the data active = activity change below about -50%; inconclusive = mostly about -30% to -49%
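Secreted IL-1B measured by AlphaLISA bead assay after 16 h compound exposure of THP-1 cells; compounds (final up to 57.5 uM) added 1 h before LPS (250 ng/mL) and ATP (1.25 mM) stimulation; lower signal means less secretion.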
TDP1 cell CPT: growth inhibition of DT40 Tdp1-/-;hTDP1 cells with camptothecin (screen for TDP1 inhibitors). chicken DT40 Tdp1-/-;hTDP1 cells + 20 nM CPT, ATP luminescence, 48 h. AID 686979. 420,000 tested, 12% active. Potency, µM (highest dose often 46.2 µM), for the others: top-dose activity change, negative = growth inhibition, usual class: inhibitors; note: potency is the fitted concentration of half-maximal effect; nearly all actives have a fitted effect of over 55% in size
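Chicken DT40 Tdp1-/- cells complemented with human TDP1, 400 cells/well, exposed to compounds plus 20 nM camptothecin for at least 48 h at 37 C; viability read as ATP content by CellTiter-Glo luminescence.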
DT40 TDP1 no CPT: qHTS for Inhibitors of human tyrosyl-DNA phosphodiesterase 1 (TDP1): qHTS in cells in absence of CPT; DT40 Tdp1-/- hTDP1 cells, no CPT, ATP luminescence, 48 h; Potency, µM (titrated, usually from 46.2 µM), inactives show at the top dose activity change, negative = growth inhibition, most hits filed as inhibitors; 420,000 tested, 15% active; note: potency is the fitted concentration of half-maximal effect; nearly all actives have a fitted effect of over 55% in size
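Chicken DT40 Tdp1-/- cells stably complemented with human TDP1 were seeded at 400 cells/well with DMSO in place of 20 nM camptothecin. After compound pinning, cells grew at least 48 hr at 37 °C; viability read by CellTiter-Glo luminescence.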
ELG1 DNA repair: inhibitors of ELG1-dependent DNA repair in HEK293T cells; 330,000 tested, 2.3% active; HEK293T ELG1-luciferase reporter, luminescence, 16 h; DNA damage induced by 5-fluorouridine; Potency, µM (series often up to 46.1 µM), inactives show at the highest dose activity change, negative = inhibition, actives largely listed as inhibitors; AID 504467; note: potency is the fitted concentration of half-maximal effect; nearly all actives have a fitted effect of over 55% in size
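Reporter activity after DNA damage by 5-fluorouridine is monitored. Compound-treated cells incubate 16 hr at 37 °C, then ONE-Glo is added for 30 min before luminescence reading.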
The depositor's hits bear a star; u = inconclusive; x = no result shown; [ ] = dose if it differs, or a comment. This is a sample that favours compounds with a hit; in the whole collection about 19% have one here. Unless noted, calls come from the whole dose curve; as a rule, active = well fitted curve in the direction sought with a large enough effect; inconclusive = small, poorly fitted or top-dose-only effect, or another doubt; inactive = no such curve, though single readings can be large; an effect the other way counts as inactive or inconclusive. Unless noted, % is set by controls: 0 for no effect and ±100 for the full control effect.

SMILES | HT1080 IDH1KD tx | HT1080-NT tox | IL-1B inflam inh | TDP1 cell CPT | DT40 TDP1 no CPT | ELG1 DNA repair
Cc1cc(=O)oc2cc(OCC(=O)N3C[C@H]4C[C@@H](C3)c3cccc(=O)n3C4)c(Cl)cc12 | 1% | 2% | 4 | 1% | -2% | u
COc1cc(CN2CCc3nc(N4CCN(c5ncccn5)CC4)ncc3C2)cc(OC)c1OC | x | x | x | 8.2µM* | 8.2µM* | x
COC(=O)N1CCN(C(=O)Cc2ccc(Cl)c(Cl)c2)[C@H](CN2CCCC2)C1 | x | x | x | -21% | u | x
COc1ccc(C(=O)N2Cc3cnnn3-c3ccccc3C2C#N)cc1 (centres undefined) | 12% | 16% | 0 | -12% | -14% | x
COc1cc2c(c(OC)c1OC)-c1ccc(O)c(=O)cc1[C@@H](NC(C)=O)CC2 | 5.2µM* | 6.5µM* | 99 | 5.2µM* | 6.5µM* | u
C[C@H](CO)N1C[C@H](C)[C@H](CN(C)C(=O)Oc2ccccc2)OCc2cnnn2CCCC1=O | 7% | 7% | 10 | -3% | 0% | x
c1cncc(CNc2cc(-c3ccc4c(c3)OCO4)ncn2)c1 | x | x | x | 7% | u | x
CC12CC[C@H]3[C@@H](CCC4(O)C[C@H](O)CCC34/C=N/NC(=O)c3ccccc3Cl)C1(O)CCC2C1=CC(=O)OC1 (some centres undefined) | -2% | 4% | -6 | 1% | 0% | -3%
CN1C(=O)/C(=C\c2ccc(Br)s2)C(=O)NC1=S | -12% | -16% | -99* | u | 16µM* | 25%
Cc1nn(-c2nccs2)c2c1C(=O)CC(C)(C)C2Br (centres undefined) | -29% | -16% | u | u | 16µM* | x
N[C@@]1(C(=O)O)CC[C@H](C(=O)O)C1 | x | x | x | -18% | -17% | x
O=c1c2ccccc2nc(/C=C/c2cccnc2)n1Cc1ccccc1 | u | u | u | u | 23µM* | u
CC(=O)[C@H]1CC[C@H]2[C@@H]3CC[C@H]4C[C@](C)(O)CC[C@]4(C)[C@H]3CC[C@]12C | x | x | x | 6% | -16% | x
NC1(c2ccccc2)CCCCC1 | x | x | x | -21%[92.5 µM] | u | x
C[C@H]1O[C@@H](OC2CC[C@]3(C=O)[C@H]4CC[C@]5(C)[C@@H](C6=CC(=O)OC6)CC[C@]5(O)[C@@H]4CC[C@]3(O)C2)CC2OC(C)(C)OC21 (some centres undefined) | 0.1µM* | 0.18µM* | -93* | 1.8µM* | 1µM* | u
O=C(CN1CCOCC1)c1cccc([N+](=O)[O-])c1 | x | x | x | -9% | -12% | x
CCN(CC)C(=O)c1ccc(NC(=O)c2ccc(N3CCCC3=O)cc2)cc1 | 10% | 2% | -14 | 9% | -4% | 17%
O=c1c2ccccc2cnn1Cc1n[nH]c(=S)n1C1CC2CCC1C2 (centres undefined) | -12% | -4% | 4 | u | 18µM* | u
C=CCOC(=O)N1Cc2ccccc2-n2nncc2C1 | -5% | -3% | 7 | -3% | -19% | x
O=C(COc1ccc(S(=O)(=O)N2CCOCC2)cc1)N1CCN(Cc2ccc3c(c2)OCO3)CC1 | -20% | -17% | -6 | u | u | u
C=CCc1cccc(C=Nc2c[nH]c(=O)[nH]c2=O)c1O | 9% | 8% | 12 | 18µM* | -6% | -7%
COC[C@H]1OC(=O)c2coc3c2[C@@]1(C)C1=C(C3=O)[C@H]2CCC(=O)[C@@]2(C)C[C@H]1OC(C)=O | x | x | x | 9.4µM* | u | x
COc1nc2ccccc2nc1N1CC1 | 10% | 26% | 32 | 0.92µM* | 1.6µM* | x
CCOC(=O)CNC(=O)N1Cc2cc(N3CCOCC3)ccc2-n2nncc2C1 | 8% | u | 0 | -1% | -12% | x
CN1C(=O)CN=C(c2ccc(Cl)cc2)c2cc(Cl)ccc21 | u | u | -21 | 12% | u | u
SMILES | HT1080 IDH1KD tx | HT1080-NT tox | IL-1B inflam inh | TDP1 cell CPT | DT40 TDP1 no CPT | ELG1 DNA repair
CCOC(=O)c1c(C)c(P(=S)(N2CCOCC2)N2CCOCC2)n(C)c1C | 2% | 4% | -4 | -4% | -2% | 16µM*
COc1ccc(OC)c(CN2CCN(C(=O)COc3cccc(C)c3)CC2)c1 | -1% | -1% | -4 | 26µM* | u | -8%
COc1ccc(Cl)cc1NC(=O)c1sc2nc3c(cc2c1N)N1CCC3CC1 | x | x | x | 1% | -24% | x
CCCCCC[C@H]1C(=O)O[C@H](C)[C@H](NC(=O)c2cccc(NC=O)c2O)C(=O)O[C@@H](C)[C@@H]1OC(=O)CC(C)C | x | x | x | 0.017µM* | 0.019µM* | x
Cc1ccc(-n2c(=S)[nH]c3ccccc3c2=O)cc1C | -6% | 2% | u | -17% | u | x
O=C1CC(N2CCC(n3c(=O)[nH]c4ccccc43)CC2)C(=O)N1Cc1ccccc1 (centres undefined) | 0% | 2% | -12 | -4% | -10% | u
CCCCCCCCCCCCCCCC[N+](C)(C)C | u | 12µM* | -14 | 2.3µM* | 1.8µM* | -3%
COc1cc(CNCCc2c[nH]c3ccccc23)cc(OC)c1 | u | u | -80* | u | 23µM* | -12%
CC(=O)O[C@@]12CO[C@@H]1C[C@H](OC1OCC(O)C(O)C1O)[C@@]1(C)C(=O)[C@H](O)C3=C(C)[C@@H](OC(=O)[C@H](O)[C@@H](NC(=O)c4ccccc4)c4ccccc4)C[C@@](O)([C@@H](OC(=O)c4ccccc4)C12)C3(C)C (some centres undefined) | 5.8µM* | 3.3µM* | 11 | 1.2µM* | 1µM* | -22%
O=C1c2ccccc2-c2c1nc1c([n+]2[O-])CCCC1 | 16% | 9% | 8 | 12µM* | u | u
COC(=O)C1=C(c2cccc(OCc3ccccc3)c2)C[C@@H]2CC[C@H]1N2C(=O)NCc1ccc2[nH]ccc2c1 | -11% | -5% | 0 | u | u | u
